# Measured values reported in the supplement of paper PMC10981050.
# Values joined by “and” are separate entries in the source; they are usually repeats but may differ in a detail not shown here. Identical values can stand only once. Counter-ions that a name gives are not always drawn.
# How the values were obtained:
# Test in all cases: cell viability relative to vehicle control; higher = less cytotoxic
# Conditions in all cases: 10 µM
# K562 = test system: K562
# Summary of the method: (§1)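 After removal of identity-inconsistent compounds, the Selleck bioactive, kinase and epigenetic probe libraries were screened on CRISPR-edited mutant clones and isogenic wild-type clones of four leukaemia lines. Plates were 384-well, each well holding 2000 cells in 50 µL medium and receiving a single 10 µM acoustically dispensed dose. CellTiter-Glo luminescence was read 48 h later, after the supernatant was taken off. Genedata Screener was used to express viability as percent of the on-plate vehicle control.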
# MARIMO = test system: MARIMO
# Summary of the method: as §1
# MOLM14 = test system: MOLM14
# Summary of the method: as §1
# OCI-AML2 = test system: OCI-AML2
# Summary of the method: as §1
SMILES,cell viability (K562; SRSF2 genotype: SRSF2 P95H/wt),cell viability (K562; SRSF2 genotype: SRSF2 wt/wt) [%],cell viability (MARIMO; SRSF2 genotype: SRSF2 P95H/wt) [%],cell viability (MARIMO; SRSF2 genotype: SRSF2 wt/wt) [%],cell viability (MOLM14; SRSF2 genotype: SRSF2 P95H/wt) [%],cell viability (MOLM14; SRSF2 genotype: SRSF2 wt/wt) [%],cell viability (OCI-AML2; SRSF2 genotype: P95H/wt) [%],cell viability (OCI-AML2; SRSF2 genotype: wt/wt) [%]
CC(C)[N+]1(C)[C@@H]2CC[C@H]1C[C@@H](OC(=O)C(CO)c1ccccc1)C2 (stereo partly drawn) [Ipratropium bromide],113% and 109%,105,99.5,105,99.8,105,99.1,118
Cc1cc(=O)oc2c(C=O)c(O)ccc12,110% and 118%,112,99,97.4,94.8,109,92.5,98.3
COc1cc(C2Oc3cc([C@H]4Oc5cc(O)cc(O)c5C(=O)[C@@H]4O)ccc3OC2CO)ccc1O (stereo partly drawn) [Silibinin (Silybin)],95% and 94%,92.2,97.5,110,98.8,98.4,104,116
CCCCCCC(O)C(=O)O (stereo not drawn) [2-Hydroxycaprylic acid],103% and 102%,107,101,105,101,109,105,111
CCc1nc(N)nc(N)c1-c1ccc(Cl)cc1 [Pyrimethamine],73.7% and 96.8%,36.4,95.2,99.7,102,92.3,107,102
CC(C)(C)NC(=O)c1cncn1C1CCN(c2ccc(-c3nnc(C(F)(F)F)o3)cn2)CC1,69% and 57.2%,63.8,53.1,64.5,56.7,45.7,8.34,20.6
CC(=O)N1CCN(CCOc2ccc(C3CCN(C4=Nn5c(nnc5C(F)(F)F)CC4)CC3)cc2)CC1,68.5% and 73%,71.5,60.6,57.4,53.5,53.2,49.8,59.7
CCOC(=O)c1cc(O)c(O)c(O)c1 [Ethyl gallate],98.4% and 88.5%,87.8,72.1,88.3,78.5,87.2,80.6,86.8
CN1C(=O)[C@@H](NC(=O)c2cc(Cc3ccccc3)on2)COc2ccccc21,105% and 100%,105,98.9,102,110,110,99.6,99.8
CNC(=O)c1cnn(-c2nc(N)c3ncn([C@@H]4O[C@H](CO)[C@@H](O)[C@H]4O)c3n2)c1 [Regadenoson],106% and 105%,104,102,103,103,103,104,119
C1=N/C2=N/c3ccc(OCCN4CCCC4)c(c3)COC/C=C/COCc3cccc(c3)C(=C1)N2 [Pacritinib (SB1518)],3.78% and 2.31%,4.47,0.41,0.42,0.21,0.25,0.2,0.32
Cc1cc(Nc2ncc3c(n2)N(C)C(=O)N(c2cc(NC(=O)c4cccc(C(F)(F)F)c4)ccc2C)C3)n(C)n1 [Pluripotin (SC1)],35.1% and 35.2%,30.4,22.1,21.8,7.16,7.23,12.7,20.3
CC1CCC2(C(=O)OC3OC(CO)C(O)C(O)C3O)CCC3(C)C(=CCC4C5(C)CCC(OC6OCC(O)C(O)C6O)C(C)(C)C5CCC43C)C2C1(C)O (stereo not drawn) [Ziyu-glycoside I],103% and 96.8%,99.4,101,99.9,107,105,99,100
COc1cc2c(c(O)c1OC)-c1c(cc(OC)c(OC)c1OC)C[C@@H](C)[C@@H](C)C2 [Schisanhenol],96.7% and 100%,97.1,100,107,90.3,96.8,91.7,102
Cc1nc2n(c(=O)c1CCN1CCC(c3noc4cc(F)ccc34)CC1)CCCC2O (stereo not drawn) [Paliperidone],84.4% and 93.4%,80.7,90.2,93.2,83.5,91.8,89,91.2
O=c1cc(-c2ccccc2)oc2cc(O[C@@H]3O[C@H](CO[C@@H]4O[C@H](CO)[C@@H](O)[C@H](O)[C@H]4O)[C@@H](O)[C@H](O)[C@H]3O)c(O)c(O)c12 [Oroxin B],101% and 105%,98.7,102,104,112,107,95.6,98.6
OCCc1c[nH]c2ccccc12 [Tryptophol],102% and 92.7%,94.7,100,110,97.8,99.4,90.5,111
CC(=O)OCC(=O)[C@@]1(O)CC[C@H]2[C@@H]3CCC4=CC(=O)C=C[C@]4(C)[C@H]3[C@@H](O)C[C@@]21C [Prednisolone acetate (Omnipred)],87.3% and 81.8%,84.8,86.1,84,80.5,80.3,73.3,87
O=C1/C(=C/c2cccs2)CC/C1=C\c1cccs1,99.2% and 106%,110,96.2,104,105,99.2,109,86
O=C1NC(=O)C(c2ccccc2)(c2ccccc2)N1 [Phenytoin (Lepitoin)],98.1% and 111%,99.6,107,103,100,103,105,91.6
COc1ccc(-c2cc(=O)c3c(O)cc(O[C@@H]4O[C@H](CO[C@@H]5O[C@@H](C)[C@H](O)[C@@H](O)[C@H]5O)[C@@H](O)[C@H](O)[C@H]4O)cc3o2)cc1 [Linarin],107% and 103%,102,95.8,101,111,102,103,98.7

SMILES,cell viability (K562; SRSF2 genotype: SRSF2 P95H/wt),cell viability (K562; SRSF2 genotype: SRSF2 wt/wt) [%],cell viability (MARIMO; SRSF2 genotype: SRSF2 P95H/wt) [%],cell viability (MARIMO; SRSF2 genotype: SRSF2 wt/wt) [%],cell viability (MOLM14; SRSF2 genotype: SRSF2 P95H/wt) [%],cell viability (MOLM14; SRSF2 genotype: SRSF2 wt/wt) [%],cell viability (OCI-AML2; SRSF2 genotype: P95H/wt) [%],cell viability (OCI-AML2; SRSF2 genotype: wt/wt) [%]
Cn1sc(=O)n(Cc2ccccc2)c1=O,0.36% and 9.05%,0.35,0.8,0.14,0.12,0.54,0.07,0.09
c1ccc(-c2nn3c(c2-c2ccnc4cc(OCCN5CCOCC5)ccc24)CCC3)nc1,104% and 111%,97.1,106,120,105,110,108,117
NNc1nncc2ccccc12 [Hydralazine hydrochloride],99.2% and 101%,96.3,97.6,101,98.1,99,106,87
CCOC(=O)c1ccc(N2NC(=O)C(=Cc3ccc([N+](=O)[O-])o3)C2=O)cc1,95.6% and 99.7%,96,95.8,90.9,90.8,94.9,102,107
CC(=O)O[C@]1(C(C)=O)CC[C@H]2[C@@H]3C=C(Cl)C4=CC(=O)[C@@H]5C[C@@H]5[C@]4(C)[C@H]3CC[C@@]21C [Cyproterone acetate],87.2% and 85.8%,84.7,66.1,71.6,86.2,93.3,75,77.4
O=C(O)c1ccccc1C(=O)Nc1ccc(-c2ccccc2)cc1 [Kartogenin],106% and 113%,103,105,107,106,105,105,97.9
CC(C)OC(=O)CCC/C=C\C[C@@H]1[C@@H](/C=C/C(F)(F)COc2ccccc2)[C@H](O)C[C@@H]1O [Tafluprost],85.8% and 90.8%,92.1,85,96.2,89.3,97.7,90.6,95
O=CC[C@@H](O)[C@H](O)[C@H](O)CO [2-Deoxy-D-glucose],104% and 94.5%,99.2,101,107,102,101,91.3,108
C=C1[C@H](CO)[C@@H](O)C[C@@H]1n1cnc2c(=O)[nH]c(N)nc21 [Entecavir],109% and 104%,103,94.8,101,101,106,79.5,93.7
COc1ccc(-n2c(C)c([N+](=O)[O-])c3ccc(O)cc32)cc1,97.5% and 95.4%,94,99.2,108,93.6,98.2,73.1,80.2
O=C1CCc2ccc(OCCCCN3CCN(c4cccc(Cl)c4Cl)CC3)cc2N1 [Aripiprazole (Abilify)],90.5% and 93%,93.2,86.8,80.1,86.5,98,47.1,75.5
CC(C(=O)O)c1ccc2c(c1)CC(=O)c1ccccc1S2 (stereo not drawn) [Zaltoprofen],102% and 98.4%,97.7,96.8,103,99.1,98.8,94.4,104
Nc1ncnc2c1C(=O)N(c1ccc([C@H]3CC[C@H](CC(=O)O)CC3)cc1)CCO2,107% and 104%,110,105,107,105,105,108,123
CC(=O)OCCc1ccc(O)c(O)c1 [Hydroxytyrosol Acetate],93.5% and 95.4%,104,85.5,98.6,95.7,103,108,110
COc1ccccc1OCC(O)COC(N)=O (stereo not drawn) [Methocarbamol (Robaxin)],99.3% and 104%,107,94.9,106,109,104,98.4,106
Fc1ccc(-c2c3cccc(C(F)(F)F)c3nn2Cc2ccc(F)cc2Cl)cc1,95.4% and 91.2%,90.1,97.2,114,94.2,98,114,120
CN1C(C(=O)Nc2ccccn2)=C(O)c2sc(Cl)cc2S1(=O)=O [Lornoxicam (Xefo)],94.3% and 91.8%,87.5,87.2,95.8,91,87.8,92.8,94.5
Nc1c2c(nc3ccccc13)CCCC2 [tacrine hydrochlorid],101% and 110%,112,100,113,103,105,122,94.5
NN1CC(=O)NC1=O [1-Aminohydantoin Hydrochloride],103%,97.1,99.8,106,97.1,101,89.2,106
C[C@@H]1[C@H]2c3cc4c(cc3O[C@@]35OCOC3=CC(=O)[C@H](C[C@H]1C)[C@@H]25)OCO4 [Sauchinone],92.2% and 99.5%,100,87.5,92.9,55.1,94.9,87.6,86.8
